Assay results published in PubChem BioAssay (NCI).
Where “and” joins values, the source holds several entries; their conditions need not be identical. Equal values may be shown once. Compounds without any hit were thinned out: in the full panel of roughly 79,000, 15% have a hit. Cut-off read from the data, not from the text of the source: active = growth inhibition above about 70%; inactive = the rest.

Key:
[1] = NCI Yeast Anticancer Drug Screen. Data for the rad50 strain (AID 155);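 note: 0% = growth of vehicle-only cultures of the same strain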; conditions: S. cerevisiae rad50 strain growth inhibition, hits give high values; at 50.0 µM unless noted
How it was run: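 Growth of the mutant yeast was measured after compound exposure and referenced to vehicle-treated cultures.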

[2] = NCI Yeast Anticancer Drug Screen. Data for the mec2-1 strain (AID 157); conditions: S. cerevisiae mec2-1 strain, hits give high values; at 50.0 µM unless noted
How it was run: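 Strain: mec2-1 (DNA repair/cell cycle alteration). Compound exposure, then growth measured; inhibition expressed relative to vehicle.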

[3] = NCI Yeast Anticancer Drug Screen. Data for the sgs1 mgt1 strain (AID 161);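 note: 0% = growth of cultures given vehicle only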; conditions: S. cerevisiae sgs1 mgt1 strain, hits give high values; at 50.0 µM unless noted
How it was run: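 Test agents were incubated with a DNA-repair-mutant yeast strain. Growth was then read and compared against vehicle-treated controls.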

[4] = NCI Yeast Anticancer Drug Screen. Data for the cln2 rad14 strain (AID 165);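 note: 0% = growth equal to vehicle treated cultures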; conditions: S. cerevisiae cln2 rad14 strain, hits give high values; at 50.0 µM unless noted
How it was run: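 Compounds are applied to the cln2 rad14 yeast strain, and growth is then compared with that of vehicle-treated cultures to give inhibition.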

[5] = NCI Yeast Anticancer Drug Screen. Data for the bub3 strain (AID 167); conditions: S. cerevisiae bub3 mutant strain, hits give high values; at 50.0 µM unless noted
How it was run: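 Whole-cell yeast assay. The mutant strain was incubated with compounds, and growth inhibition was determined by comparison with vehicle-treated cells.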

[6] = NCI Yeast Anticancer Drug Screen. Data for the mlh1 rad18 strain (AID 175); conditions: S. cerevisiae mlh1 rad18 strain growth inhibition, hits give high values; at 50.0 µM unless noted
How it was run: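 Read-out is yeast growth inhibition, calculated against vehicle-only controls. The compound was applied to a strain engineered with DNA damage repair alterations.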

Measured: growth inhibition

c1ccc(CCCNc2nnnc3ccccc23)cc1
inactive: [1] -9.3% | [2] -36.1% | [3] -10.8% | [4] -19.2% | [5] -57.2% | [6] -4.4%

CNC(=O)C1C(=O)NC(=O)C1=C1CCCC1 (stereo unspecified)
inactive: [1] 11.2% | [2] -1.1% | [3] 4.8% | [4] -58.8% | [5] 8.1% | [6] -14.6%

CCOC(=O)[C@H]1Nc2c(cccc2[N+](=O)[O-])C2c3ccccc3CC21 (stereo partly specified)
inactive: [1] 48.5% | [2] 1.55% | [3] 8.6% | [4] 25.3% | [5] 9.5% | [6] 13.6%

CC(/C(=N/O)c1ccccc1)N1C(=O)c2ccccc2C1=O (stereo unspecified)
inactive: [1] -31.1% | [2] -12.9% | [3] -4.5% | [4] -27.1% | [5] -3.95% | [6] 5.7%

N#Cc1ccc(CC(=O)c2ccccc2)cc1
inactive: [1] -6.05% | [2] 12.8% | [3] 0.45% | [4] -27.4% | [5] -0.75% | [6] 3.15%

C1CSCCSCCS1
inactive: [1] 11.6% | [2] 0.9% | [3] 20.1% | [4] 4.85% | [5] 28% | [6] -4.9%

CC1CCC2(C(=O)O)CCC3(C)C(=CCC4C5(C)CCC(O)C(C)(C)C5CCC43C)C2C1C (stereo unspecified)
inactive: [1] 12.8% and 11.4% | [2] 11.3% and 0.15% | [3] 12.3% and -9.2% | [4] 0.45% and 16.4% | [5] 5.8% and -7.4% | [6] 14.4% and 0.85%

COc1cc(/C=N/NC(=O)c2ccccc2OC)ccc1O
inactive: [1] 41.4% | [2] 17.4% | [3] 22.9% | [4] 20.8% | [5] 27.9% | [6] 17.2%

CCOC(=O)c1ccc(N/C(C)=C/C(=O)OC)cc1
inactive: [1] 3.45% | [2] -8.4% | [3] 11.2% | [4] -20.7% | [5] 1.95% | [6] 3.55%

COC1OC(C)C(OC(=O)c2ccccc2)C(OC(=O)c2ccccc2)C1OC(=O)c1ccccc1 (stereo unspecified)
inactive: [1] 16.2% | [2] -3.45% | [3] 3.75% | [4] -23.6% | [5] 1.95% | [6] 12.7%

C=C(Br)CN(C#N)CC(=C)Br
inactive: [1] -24.4% | [2] -18.1% | [3] 13.8% | [4] -4.25% | [5] -10.5% | [6] -56.9%
